Compound activity (PubChem)
Sampled rows, rich in hits. Any-hit rate of the full collection: about 2.8%.
PI5P4Ka inh – inhibitors of human PI5P4K alpha; P48426; max response, %; 1.2% of 330,000 active; AID 652105; PI5P4Kalpha enzyme, ADP-Glo luminescence, 60 min; active compounds read low; active = max response of -50% or lower; inconclusive = between -30% and -50%; inactive = -30% or higher; also: value at the top dose of about 77 µM; % is scaled to controls: 0 for no effect and ±100 for the full control effect
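ADP-Glo luminescence end-point after a 60 min room-temperature kinase reaction. PI5P4Kalpha and substrate in HEPES pH 7.4 buffer with EGTA, 0.1% CHAPS and 5% DMSO; ATP at 5 microM final.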
POLI inh – blocks human DNA polymerase iota activity; Pol iota fluorescent replication assay, 10 min; 1% of 390,000 active; Q9UNA4; Potency, µM (doses to about 115 µM), without a hit: at the top dose activity, negative = inhibition, usual class: inhibitors; also: potency is read from the fitted curve at half-maximal effect
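Fluorescent replication assay read twice, at 0 min and 10 min after adding 50 nM (final) substrate. Enzyme (10 nM) and compounds were first incubated 15 min at room temperature; enzyme-free buffer wells were negative controls.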
WRN helicase inh – blocks human WRN helicase | WRN helicase unwinding, fluorescent forked duplex, kinetic | 0.46% of 360,000 active | Potency, µM (titrated, usually from 114 µM), inactives show at the top dose activity change, negative = inhibition, hits mostly inhibitors | Q14191; also: potency is read from the fitted curve at half-maximal effect; % is scaled to controls: 0 for no effect and ±100 for the full control effect; nearly all actives have a fitted effect of over 55% in size
Target sequence (Q14191 whole entry, looked up): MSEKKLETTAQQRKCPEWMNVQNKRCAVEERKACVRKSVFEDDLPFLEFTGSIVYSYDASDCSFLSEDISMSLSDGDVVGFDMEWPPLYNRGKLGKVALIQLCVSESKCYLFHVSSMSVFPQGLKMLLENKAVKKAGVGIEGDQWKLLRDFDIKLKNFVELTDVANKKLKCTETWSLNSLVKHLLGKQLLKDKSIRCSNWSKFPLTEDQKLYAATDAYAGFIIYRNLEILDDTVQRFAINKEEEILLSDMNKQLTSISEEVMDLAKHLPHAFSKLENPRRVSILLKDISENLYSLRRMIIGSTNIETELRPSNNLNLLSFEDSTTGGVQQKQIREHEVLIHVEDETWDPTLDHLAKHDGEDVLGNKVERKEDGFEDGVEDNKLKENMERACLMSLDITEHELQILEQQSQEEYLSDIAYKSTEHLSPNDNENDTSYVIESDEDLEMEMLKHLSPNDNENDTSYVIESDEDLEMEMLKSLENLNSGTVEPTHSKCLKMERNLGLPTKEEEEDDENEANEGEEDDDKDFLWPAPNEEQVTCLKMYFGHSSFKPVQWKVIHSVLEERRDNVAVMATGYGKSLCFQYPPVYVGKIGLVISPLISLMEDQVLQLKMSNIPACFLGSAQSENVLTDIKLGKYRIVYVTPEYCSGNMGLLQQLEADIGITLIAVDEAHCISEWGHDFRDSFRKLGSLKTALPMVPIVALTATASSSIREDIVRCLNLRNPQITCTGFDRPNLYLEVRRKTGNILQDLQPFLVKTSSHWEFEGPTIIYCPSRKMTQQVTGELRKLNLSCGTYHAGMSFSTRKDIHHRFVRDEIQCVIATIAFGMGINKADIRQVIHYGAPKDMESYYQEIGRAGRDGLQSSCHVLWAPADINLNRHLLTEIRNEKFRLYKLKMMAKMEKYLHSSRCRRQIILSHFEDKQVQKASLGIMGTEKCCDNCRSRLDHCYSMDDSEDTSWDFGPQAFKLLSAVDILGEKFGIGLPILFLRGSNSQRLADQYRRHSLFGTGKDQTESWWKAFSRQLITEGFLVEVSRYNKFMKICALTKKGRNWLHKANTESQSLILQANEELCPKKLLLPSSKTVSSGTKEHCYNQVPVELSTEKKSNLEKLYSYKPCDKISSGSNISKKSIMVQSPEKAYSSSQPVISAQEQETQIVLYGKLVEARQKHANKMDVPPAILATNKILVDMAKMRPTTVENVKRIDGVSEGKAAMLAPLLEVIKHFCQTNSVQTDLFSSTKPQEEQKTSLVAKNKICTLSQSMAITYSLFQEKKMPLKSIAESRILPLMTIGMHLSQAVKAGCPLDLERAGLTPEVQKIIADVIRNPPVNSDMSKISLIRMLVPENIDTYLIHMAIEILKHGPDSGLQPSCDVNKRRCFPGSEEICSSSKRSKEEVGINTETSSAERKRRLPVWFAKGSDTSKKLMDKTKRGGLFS
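Primary qHTS, 1536-well format. 20 nM WRN + compound, 15 min RT; start with 100 nM forked fluorophore/quencher duplex, 2 mM ATP (final); kinetic read ex 525/em 598 nm.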
POLK inh – inhibitors of human DNA polymerase kappa; 0.53% of 400,000 active; Q9UBT6; purified Pol kappa, fluorescent DNA synthesis assay, 10 min; Potency, µM (doses to about 107 µM), for the others: at the top dose activity, negative = inhibition, most hits filed as inhibitors; also: potency is read from the fitted curve at half-maximal effect; % is scaled to controls: 0 for no effect and ±100 for the full control effect
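50 nM final substrate added after 15 min RT preincubation of 10 nM Pol kappa with compound; fluorescence read at 0 and 10 min.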
Pol eta inh – blocks human DNA polymerase eta activity | Q9Y253 | recombinant Pol eta, fluorescent DNA replication assay | Potency, µM (doses to about 114 µM), for the others: at the highest dose activity change, negative = inhibition, most hits filed as inhibitors | 1.2% of 390,000 active | AID 588591; also: potency is read from the fitted curve at half-maximal effect; % is scaled to controls: 0 for no effect and ±100 for the full control effect
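Pol eta at 10 nM preincubated with compounds 15 min at room temperature; reaction started with fluorescent substrate (50 nM final) and read kinetically at 0 and 10 min.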
Pol beta inh – inhibitors of human DNA polymerase beta. Potency, µM (highest dose often 114 µM), for inactives: at the top dose activity change, negative = inhibition, most hits filed as inhibitors. 1.3% of 340,000 active. P06746. Pol beta primer extension/strand displacement, fluorescence kinetic; also: potency is read from the fitted curve at half-maximal effect; % is scaled to controls: 0 for no effect and ±100 for the full control effect
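Values derive from four-parameter Hill fits of normalized kinetic data: reads at 0 and 10 min following addition of 50 nM substrate to 10 nM Pol beta preincubated 15 min with compound.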
The depositor's hits bear a star; u = inconclusive; x = not tested or not shown; ! = repeats disagree; [ ] = dose if it differs, or a comment. Unless noted, calls follow the shape of the dose curve; as a rule, active = well fitted curve in the direction sought with a large enough effect; inconclusive = small, poorly fitted or top-dose-only effect, or another doubt; inactive = no such curve, though single readings can be large; an effect the other way counts as inactive or inconclusive.

SMILES	PI5P4Ka inh	POLI inh	WRN helicase inh	POLK inh	Pol eta inh	Pol beta inh
N#Cc1ccc(CN2CC[C@@]3(CCCNC3)C2)cc1	x	x	x	17.5%[60.1 µM]	x	x
CC(C)c1cc2c(c(O)c1O)[C@]1(C(=O)O)CCCC(C)(C)C1CC2 (some centres not stated)	x	x	x	-4.9%[60.1 µM]	x	x
CC[C@]1(O)CC[C@H]2[C@@H]3CCC4=CCCC[C@@H]4[C@H]3CC[C@@]21C	x	x	x	4.8%[19.4 µM]	x	x
Cn1c(=O)oc2cc(S(=O)(=O)N3CCCC(C(=O)N4CCN(c5cccc(Cl)c5)CC4)C3)ccc21 (configuration not stated)	x	48.3%	x	-14.8%	-16.5%	37.8%
Cc1ccc(CNc2cc(C)nc3nc(-c4ccc(C)cc4)nn23)cc1	x	u	x	-1.3%[60.1 µM]	-2.4%	-21.1%
COc1ccc(N2C(=O)NC(=O)/C(=C\c3ccccc3[N+](=O)[O-])C2=O)cc1	-8.1	109.1%	u	-13.5%	-17.7%	0.1%
O=S(=O)(Nc1c(O)ccc2ccccc12)c1ccc(F)cc1	-25.6	u	50.1µM*	-20.3%	-4.9%	x
Cc1ccc(/C=C2\C(=O)NC(=S)N(c3ccc(F)cc3)C2=O)s1	-82.5*	u	50.1µM*	-19.5%	u	u
CCOc1ccc(/C=C2/C(=O)NC(=O)N(CCc3ccc(F)cc3)C2=O)cc1	-54.9*	-10.3%	-17.9%	-7.8%	-6.4%	-6.0%
COC(=O)c1cc(Oc2ccc(Cl)cc2Cl)ccc1[N+](=O)[O-]	x	x	x	0.1%[60.1 µM]	x	x
CN(C)c1ccc(C=C2C(=O)NC(=S)NC2=O)cc1[N+](=O)[O-]	-74.9*	143.1%	u	-8.2%	10.7%	u
CC(=O)OC1C(=O)[C@]2(C)C(O)CC3OC[C@]3(OC(C)=O)C2[C@@H](OC(=O)c2ccccc2)[C@]2(O)CC(O)C(C)=C1C2(C)C (some centres not stated)	x	x	x	-8.9%[60.1 µM]	x	x
CCCC(Cn1cncn1)c1ccc(Cl)cc1Cl (configuration not stated)	x	x	x	13.4%[60.1 µM]	x	x
Nc1ccc2ccc3cccc[n+]3c2c1	-19.9	2.7%	-10.0%[11.6 µM]	-26.2%	u	4.3%
CCC(C)N1C(=O)/C(=C\c2ccc(N3CCCCCC3)cc2)C(=O)NC1=S (configuration not stated)	-58.4*	87.1%	u	-12.8%	5.6%	-23.1%
CCOC(=O)COc1ccc(/C=C2\C(=O)NC(=S)N(c3ccc(OC)cc3)C2=O)cc1OC	-56.4*	-12.0%	-4.2%	6.6%	-8.9%	-20.7%
OC[C@@H]1O[C@H](OC2[C@@H](O)[C@@H](O)[C@@H](O)O[C@@H]2CO)[C@H](O)[C@@H](O)[C@@H]1OC1O[C@H](CO)[C@@H](O)[C@H](O)[C@@H]1O (some centres not stated)	x	x	x	15.7%[60.1 µM]	x	x
CC/C(CC(c1ccccc1)c1c(O)c2ccccc2oc1=O)=N\NC(N)=S (configuration not stated)	6.4	u	-22.4%	u	28.2µM*	u
CN1C(=O)C(=Cc2ccc(Sc3ccccc3)o2)C(=O)N(C)C1=O	2.7	63.8%	u	-7.6%	-0.3%	u
Cc1cccc(-n2c(O)c(/C=C/C=Nc3ccccc3)c(=O)[nH]c2=O)c1	-17.0	13.5%	-12.5%	-16.4%	-7.6%	18.8%
O=C1NC(=O)N(c2ccccc2)C(=O)/C1=C\c1ccc([N+](=O)[O-])o1	x	x	x	x	x	7.94µM*
COc1ccc(/C=C2/C(=O)NC(=O)N(c3ccccc3)C2=O)cc1CN1C(=O)c2ccccc2C1=O	-53.3*	-1.6%	-7.9%	-1.8%	-4.3%	11.0%
Cc1cc(N2CCCCC2)ccc1C=C1C(=O)N(C)C(=S)N(C)C1=O	-60.0*	-6.1%	-35.5%[57.1 µM]	-9.6%	u	-14.3%
O=C(NNc1c(F)c(F)cc(F)c1F)c1cc2ccccc2oc1=O	2.4	92.3%	-19.0%	-0.7%	-17.8%	-5.7%
COc1cc(/C=C2\C(=O)NC(=O)N(c3ccc(C)cc3)C2=O)cc(OC)c1O	-23.4	u	-7.2%	-3.9%[60.1 µM]	-8.2%	6.7%
SMILES	PI5P4Ka inh	POLI inh	WRN helicase inh	POLK inh	Pol eta inh	Pol beta inh
COc1ccc2c(c1OC)C(=O)OC2c1c(O)n(C2CCCCC2)c(=O)[nH]c1=O (configuration not stated)	-17.8	25.1µM*	-18.9%	-22.3%	-9.5%	17.0%
Cc1ccc(-c2[nH]c(=S)[nH]c(=O)c2C#N)cc1	-72.4*	-5.6%	-6.7%	-20.3%	-0.3%	39.6%
O=c1[nH]c(=O)n(Cc2ccco2)c(O)c1C=NCc1cccs1	x	-23.7%[58.9 µM]	-14.9%	u	u	-1.1%
ClCCN(CCCl)/C(=C\c1ccccc1)c1ccnc2ccccc12	x	16.8%	x	5.3%	x	x
CN1CCc2cc3c(c4c2C1Cc1ccccc1-4)OCO3 (configuration not stated)	-7.7	u	-0.6%[11.6 µM]	-1.9%	3.0%	15.8µM*
CCC(C)c1ccc(N2C(=O)NC(=O)/C(=C/c3cccn3CCOc3ccc(C)cc3)C2=O)cc1 (configuration not stated)	-58.0*	35.5µM*	-1.7%[11.6 µM]	-73.7%	6.8%	11.4%
CC/C(=C\C=C\[C@@H]1C=C[C@@H]2CCC[C@H]2[C@@H]1C(=O)c1ccc[nH]1)[C@@H]1O[C@@H]([C@@H](C)C(=O)O)CC[C@@H]1C	-29.8	u	-34.7%	u	89.1µM*	u
C=CC[C@]1(O)CC[C@H]2[C@@H]3CCC4=CC(=O)CCC4=C3C=C[C@@]21C	x	x	x	9.0%[60.1 µM]	x	x
Cc1ccc(/C=C2\C(=O)NC(=S)N(c3ccccc3F)C2=O)s1	-110.5*	u	50.1µM*	u	u	u
O=C1NC(=O)N(Cc2ccccc2)C(=O)/C1=C/c1cnc(-c2ccccc2)nc1	-72.6*	27.6%	u	-7.3%	-13.4%	6.6%
Cc1ccc(/C=C2/C(=O)NC(=O)N(CCc3ccc(F)cc3)C2=O)o1	-67.4*	u	50.1µM*	-19.2%	u	16.2%
CSc1ncc(/C=C2/C(=O)NC(=O)N(c3ccc(C)cc3)C2=O)cn1	u	11.3%	-0.9%	-12.5%	-1.6%	u
O=C1NC(=S)N(c2ccc(Cl)cc2)C(=O)/C1=C/N1CCN(C(=O)c2ccco2)CC1	-23.3	u	-29.7%	-4.3%	-13.2%	-2.5%
O=C1NC(=S)SC1=Cc1ccc(N(CCCl)CCCl)cc1	-72.1*	15.8µM*	-16.5%	u	79.4µM*	x
COc1cc(N2CCOCC2)ccc1/C=C1\C(=O)NC(=O)N(C2CCCCC2)C1=O	-24.2	-4.1%	79.4µM*	-1.2%	-18.4%	20.7%
Cc1cc(C(C#N)c2ccc(Cl)cc2)c(Cl)cc1NC(=O)c1cc(I)cc(I)c1O (configuration not stated)	-54.9*	u	-28.3%	u	50.1µM*	x
COc1ccc(OC)c(NC(=O)Cn2cc(C(=O)c3ccccc3)c3ccccc32)c1	x	4.1%	x	-25.8%	-20.9%	0.7%
